Data as given in PubChem BioAssay (EPA / NIEHS).
Several values for one entry are separate records, joined by “and”; a condition that tells them apart may be missing. Equal values may be shown once. Records with an inconclusive call do not appear. Some compounds were tested as several samples or in several runs, with calls that do not always agree. Activity calls are given as the source filed them. Rule for the calls: active = hit-call score of the fitted dose curve at least 0.9, where 1 is the maximum; inconclusive = response in the unintended direction; inactive = score below 0.9.

Each compound was assayed against Cellular tumor antigen p53 (Homo sapiens) (UniProt P04637) (assay: TOX21_p53_BLA_p5_ratio: Tox21 HCT-116 p53 Agonism Beta-lactamase Assay, Ratio, Phase 5 (AID 2283599)).
Cellular tumor antigen p53 (Homo sapiens), sequence (P04637 whole entry, looked up, the tested form may be a part): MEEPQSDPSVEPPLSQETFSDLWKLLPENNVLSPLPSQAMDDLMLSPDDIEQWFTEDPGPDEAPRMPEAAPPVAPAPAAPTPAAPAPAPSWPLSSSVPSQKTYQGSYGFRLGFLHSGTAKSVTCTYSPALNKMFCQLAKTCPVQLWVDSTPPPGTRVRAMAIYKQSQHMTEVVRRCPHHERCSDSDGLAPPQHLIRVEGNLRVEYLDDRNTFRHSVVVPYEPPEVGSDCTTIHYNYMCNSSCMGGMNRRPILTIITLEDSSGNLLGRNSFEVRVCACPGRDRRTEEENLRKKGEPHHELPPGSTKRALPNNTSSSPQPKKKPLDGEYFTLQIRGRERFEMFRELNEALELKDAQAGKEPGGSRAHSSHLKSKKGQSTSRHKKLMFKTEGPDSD
Description: TOX21_p53_BLA_p5 is a cell-based, single-readout assay that uses HCT116, a human intestinal cell line, […] in a 1536-well plate.TOX21_p53_BLA_p5_ratio is an assay readout measuring reporter gene via receptor activity and designed using inducible reporter (beta lactamase induction) detected with GAL4 b-lactamase reporter gene. The signal is derived from the ratio of cleaved (ch2) to uncleaved (ch1) reporter gene substrate used as the measure of target activity.Data from the assay component TOX21_p53_BLA_p5_ratio was analyzed into 1 assay endpoint. This assay endpoint, TOX21_p53_BLA_p5_ratio, was analyzed in the positive analysis fitting direction relative to DMSO as the negative control and baseline of activity. Using a type of inducible reporter, gain-of-signal activity can be used to understand changes in the reporter gene as they relate to the gene TP53. Furthermore, this assay endpoint can be referred to as a primary readout, because this assay has produced multiple assay endpoints and this ratio serves a reporter gene function to understand target activity. To generalize the intended target to other relatable targets, this assay endpoint is annotated to the DNA binding intended target family, where the subfamily is tumor suppressor.
Thawing Method: Place 14 mL of pre-warmed thaw medium into a 15 mL of conical tub. Remove the vial of cells to be thawed from liquid nitrogen and thaw rapidly by placing at 37C in a water bath with gentle agitation for 1-2 minutes. Decontaminate the vial by wiping with 70% ethanol before opening in a biological safety cabinet. Transfer the vial contents drop-wise into 14 mL of thaw medium in a sterile 15-mL conical tub. Centrifuge cells at 900 rpm for 4 minutes and resuspend in thaw medium. Transfer contents to the T75 tissue culture flask containing Thaw Medium and place flask in a humidified 37C/5% CO2 incubator. Switch to growth medium at first passage.Propagation Method: Aspirate medium, rinse once in DPBS, add 0.25% Trypsin/EDTA and swirl to coat the cell evenly. Add an equal volume of Growth Medium to inactivate Trypsin after 2-3 minutes incubation at 37C. Centrifuge cells at 900 rpm for 4 minutes and resuspend in growth medium. Cell should be passage or fed at least twice a week.Assay Protocol: Harvest cells from culture in growth medium and resuspend in assay medium. 2.2 Dispense 4000 cells/5 uL/well into 1536-well black/clear bottom plates using a Multidrop dispenser. After the cells were incubated at 37C for 5 hours, 23 nL of compounds dissolved in DMSO were transferred to the assay plate by a PinTool resulting in a 217-fold dilution. Incubate the plates for 16 hours at 37C, 5% CO2. Add 1 uL of 6X LiveBLAzer FRET B/G (CCF4-AM) Substrate Mixture to each well using a BioRAPTR dispenser and incubate the plates at room temperature for 2 hours. Measure fluorescence intensity at 460 and 530 nm emission and 405 nm excitation by an Envision detector. Data is expressed as the ratio of 460nm/530nm emissions. Add 4 uL of Cell-titer Glo to each well using BioRAPTR and incubate the plates at room temperature for 2 hours. Measure fluorescence intensity by a VewLux plate reader.

SMILES	outcome	AC50
CCCC=NO	inactive	–
O=c1[nH]c(Cl)c(Cl)cc1Cl	inactive	–
O=c1c2ccccc2c(=O)c2c1cc(Cl)c1[nH]c3c([nH]c12)c(Cl)cc1c(=O)c2ccccc2c(=O)c13	inactive	–
ClC(Br)Br	inactive	–
O=C(Cl)OCc1ccccc1	inactive	–
CC(C)COP(=O)(OCC(C)C)OCC(C)C	inactive	–
C[C@]12CCC(=O)C(O)=C1CC[C@@H]1[C@@H]2CC[C@]2(C)C(=O)CC[C@@H]12	inactive	–
[N-]=[N+]=CC(=O)OC[C@H](N)C(=O)O	inactive	–
CON(C)C(=O)Nc1ccc(Cl)cc1	inactive	–
Nc1ccc([N+](=O)[O-])cc1N	inactive	–
CCOC(=O)C1OC1(C)c1ccccc1 (stereo not given)	inactive	–
COC(=O)[C@]12CCC(C)(C)C[C@H]1[C@H]1C(=O)C=C3[C@@]4(C)C=C(C#N)C(=O)C(C)(C)[C@@H]4CC[C@@]3(C)[C@]1(C)CC2	–	31.7 µM (active)
C#C[C@]1(O)C=C[C@H]2[C@@H]3CCC4=CC(=O)CC[C@@H]4[C@H]3CC[C@@]21CC	inactive	–
Cn1c(CCCC(=O)O)nc2cc(N(CCCl)CCCl)ccc21	–	33.1 µM (active)
C=CC(=O)OCCN(C)C	inactive	–
COP(N)(=S)Oc1ccccc1C(=O)OC(C)C (stereo not given)	inactive	–
CCN(Cc1ccc(Cl)nc1)/C(=C/[N+](=O)[O-])NC	inactive	–
O=C(O)C(Cl)(Cl)Br	inactive	–
O=C(O)c1cc(Cl)ccc1Cl	inactive	–
CCCBr	inactive	–

SMILES	outcome	AC50
C=CCN(CC=C)C(=O)C(Cl)Cl	inactive	–
CCCCCCCCCCCCCCCCCCn1cc[n+](C)c1	inactive	–
CN1C[C@H](C(=O)N[C@]2(C)O[C@@]3(O)[C@@H]4CCCN4C(=O)[C@H](Cc4ccccc4)N3C2=O)C=C2c3cccc4[nH]cc(c34)C[C@H]21	inactive	–
CC[C@H](N)c1ccccc1	inactive	–
C=CCC1(C(C)CCC)C(=O)N=C(S)NC1=O (stereo not given)	inactive	–
CCCCCCC(=O)O[C@H]1CC[C@H]2[C@@H]3CC[C@H]4CC(=O)C=C(C)[C@]4(C)[C@H]3CC[C@]12C	inactive	–
Oc1cccc(Cl)c1	inactive	–
CNC1(c2ccccc2Cl)CCCCC1=O (stereo not given)	inactive	–
CCCCCBr	inactive	–
ClC(Cl)(Cl)Cl	inactive	–
CC(C)[N+](C)(CCC(C(N)=O)(c1ccccc1)c1ccccc1)C(C)C	inactive	–
CCCCCCCCCCCCCCCCn1cc[n+](C)c1	inactive	78.3 µM (active) and 41.3 µM (active)
NP(N)(=O)NC(=O)c1ccc(F)cc1	inactive	–
CCC1(c2ccccc2)C(=O)NC(=O)N(C(=O)c2ccccc2)C1=O (stereo not given)	inactive	–
Brc1ccc(Oc2ccc(Br)cc2Br)c(Br)c1	inactive	–
Cc1cccc2sc3nncn3c12	inactive	–
CN	inactive	–
CCCN1CCC[C@H](c2cccc(O)c2)C1	inactive	–
CCC1(CC)C(=O)NC(=O)N(C)C1=O	inactive	–
